Measured values published in PubChem BioAssay (EPA / NIEHS).
Records with an inconclusive call do not appear. Calls of active or inactive are those of the source. Rule for the calls, unless noted: active = hit-call score of the fitted dose curve at least 0.9, where 1 is the maximum; inactive = score below 0.9.

Key:
[1] = molecular target: Glucocorticoid receptor (Homo sapiens) (UniProt P04150); assay: ATG_GR_TRANS: Attagene TRANS-FACTORIAL HepG2 Assay for human Glucocorticoid Receptor (GR) (AID 2282978; active = hit-call score of the fitted dose curve at least 0.9, where 1 is the maximum;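 note: activators score as hits since higher reporter transcript over DMSO is fitted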); conditions: HepG2 Attagene TRANS GR reporter, mRNA transcription
Chain of Glucocorticoid receptor (Homo sapiens) (P04150 whole entry, looked up, the tested form may be a part): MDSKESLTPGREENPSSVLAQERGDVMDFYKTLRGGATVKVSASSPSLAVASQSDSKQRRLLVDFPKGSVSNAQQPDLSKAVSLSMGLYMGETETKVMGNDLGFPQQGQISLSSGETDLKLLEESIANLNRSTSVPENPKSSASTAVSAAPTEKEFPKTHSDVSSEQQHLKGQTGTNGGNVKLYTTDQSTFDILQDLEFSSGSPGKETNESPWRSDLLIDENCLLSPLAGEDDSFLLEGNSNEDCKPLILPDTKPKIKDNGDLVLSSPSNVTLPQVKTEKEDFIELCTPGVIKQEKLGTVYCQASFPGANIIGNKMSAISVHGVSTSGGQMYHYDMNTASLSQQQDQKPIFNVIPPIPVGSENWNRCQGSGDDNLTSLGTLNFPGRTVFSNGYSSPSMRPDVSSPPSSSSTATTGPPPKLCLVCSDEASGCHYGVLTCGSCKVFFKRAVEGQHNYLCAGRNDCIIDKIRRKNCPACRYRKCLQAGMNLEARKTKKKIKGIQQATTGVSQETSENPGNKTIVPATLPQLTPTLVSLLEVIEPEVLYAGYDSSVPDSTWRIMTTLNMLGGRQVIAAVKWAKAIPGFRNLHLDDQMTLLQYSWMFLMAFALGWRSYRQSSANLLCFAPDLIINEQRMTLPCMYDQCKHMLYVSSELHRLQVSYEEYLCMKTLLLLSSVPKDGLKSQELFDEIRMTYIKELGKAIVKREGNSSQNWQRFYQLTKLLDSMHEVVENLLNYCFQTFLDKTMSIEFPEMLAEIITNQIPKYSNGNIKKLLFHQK
Procedure, shortened: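 Reporter transcript levels, detected by fluorescence after RT-PCR and capillary electrophoresis, served as the endpoint. HepG2 cells bearing transfected GAL4-UAS reporters responsive to NR-GAL4 chimeras were incubated with compound 24 h; DMSO defined baseline.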

[2] = ATG_M_32_TRANS: Attagene TRANS-FACTORIAL HepG2 Assay for M32 Transcription Factor (Internal Marker) (AID 2282984; active = hit-call score of the fitted dose curve at least 0.9, where 1 is the maximum;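 note: transcript level of a background control reporter unit measured by RT-PCR and capillary electrophoresis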); conditions: HepG2 Attagene TRANS M32 internal marker reporter
Procedure, shortened: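 After 24 h dosing of transfected HepG2 cells, total RNA was reverse-transcribed, reporter sequences PCR-amplified, 6-FAM labelled by primer extension and HpaI-digested before capillary electrophoresis. Signal increase over DMSO was fitted.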

[3] = molecular target: Nuclear respiratory factor 1 (Homo sapiens) (UniProt Q16656); assay: ATG_NRF1_CIS: Attagene CIS-FACTORIAL HepG2 Assay for human Nuclear Respiratory Factor 1 (NRF1) Orphan Gene (AID 2282987); conditions: HepG2 NRF1 cis-element reporter, Attagene multiplex; actives raise or lower the signal
Chain of Nuclear respiratory factor 1 (Homo sapiens) (Q16656 whole entry, looked up, the tested form may be a part): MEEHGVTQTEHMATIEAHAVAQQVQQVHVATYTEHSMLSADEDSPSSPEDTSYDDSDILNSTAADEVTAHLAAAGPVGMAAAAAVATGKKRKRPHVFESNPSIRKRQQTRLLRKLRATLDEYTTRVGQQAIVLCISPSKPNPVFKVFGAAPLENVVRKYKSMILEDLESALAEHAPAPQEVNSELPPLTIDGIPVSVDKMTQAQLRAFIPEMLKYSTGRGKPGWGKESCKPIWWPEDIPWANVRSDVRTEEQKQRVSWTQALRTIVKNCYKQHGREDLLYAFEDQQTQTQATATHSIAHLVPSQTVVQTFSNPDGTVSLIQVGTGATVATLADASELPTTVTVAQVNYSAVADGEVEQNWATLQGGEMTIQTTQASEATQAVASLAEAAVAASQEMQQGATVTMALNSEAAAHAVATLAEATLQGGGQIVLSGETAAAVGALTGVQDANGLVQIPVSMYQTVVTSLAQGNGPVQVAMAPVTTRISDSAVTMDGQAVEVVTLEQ
Procedure, shortened: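 Cells (HepG2, transient MRTU transfection) are exposed to compound for 24 h, then RNA isolated and reporter mRNA amplified and fluorescently labelled. Fragments are separated by capillary electrophoresis; signal change is fitted bidirectionally relative to DMSO.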

[4] = ATG_NFI_CIS: Attagene CIS-FACTORIAL HepG2 Assay for human Nuclear Factor I (NFI) (AID 2282989); conditions: HepG2 cis-regulatory reporter, NFI response element transcription; actives raise or lower the signal
Procedure, shortened: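 Transfected HepG2 liver cells, exposed 24 h, supplied total RNA for oligo(dT) reverse transcription and reporter-specific PCR. Labelled, HpaI-cut fragments were sized by capillary electrophoresis; DMSO set the baseline for bidirectional fitting.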

[5] = molecular target: Myc proto-oncogene protein (Homo sapiens) (UniProt P01106); assay: ATG_Myc_CIS: Attagene CIS-FACTORIAL HepG2 Assay for human Myelocytomatosis (Myc) Proto-Oncogene Transcription Factor (AID 2282990); conditions: HepG2, Attagene cis-reporter transcription factor activity; actives raise or lower the signal
Chain of Myc proto-oncogene protein (Homo sapiens) (P01106 whole entry, looked up): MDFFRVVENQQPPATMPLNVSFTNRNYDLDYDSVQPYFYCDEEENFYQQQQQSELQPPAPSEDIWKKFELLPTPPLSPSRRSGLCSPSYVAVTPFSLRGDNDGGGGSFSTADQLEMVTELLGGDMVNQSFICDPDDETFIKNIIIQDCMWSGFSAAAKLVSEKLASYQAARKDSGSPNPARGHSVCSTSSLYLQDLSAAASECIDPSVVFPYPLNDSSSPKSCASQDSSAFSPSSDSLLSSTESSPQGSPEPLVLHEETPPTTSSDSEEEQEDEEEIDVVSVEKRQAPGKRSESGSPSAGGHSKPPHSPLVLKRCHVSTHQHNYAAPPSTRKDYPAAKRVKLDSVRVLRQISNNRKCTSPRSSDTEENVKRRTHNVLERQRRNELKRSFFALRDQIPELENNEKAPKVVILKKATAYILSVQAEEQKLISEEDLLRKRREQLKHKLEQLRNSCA
Procedure, shortened: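 HepG2 cells transiently transfected with multiple cis-promoter-driven reporter transcription units, so endogenous TF activity is read. After 24 h compound exposure, reporter mRNA was quantified by RT-PCR, 6-FAM labelling, HpaI digestion and capillary electrophoresis; bidirectional fit versus DMSO.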

[6] = ATG_NRF2_ARE_CIS: Attagene CIS-FACTORIAL HepG2 Assay for human Nuclear Factor Erythroid 2 Related Factor 2 (NFR2) response to Antioxidant Response Elements (ARE) (AID 2282992); conditions: HepG2 Attagene ARE/NRF2 reporter, transcription factor activity; actives raise or lower the signal;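 for AC50: reporter mRNA level measured by RT-PCR and capillary electrophoresis fluorescence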
Procedure, shortened: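 Fluorescence intensity of reporter-specific cDNA fragments, separated by capillary electrophoresis, reflects mRNA induction in transfected HepG2 cells at 24 h. Activity is fitted bidirectionally, DMSO serving as baseline.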

[7] = ATG_Oct_MLP_CIS: Attagene CIS-FACTORIAL HepG2 Assay for human Octamer-Binding Transcription Factor (Oct) (AID 2282993); conditions: HepG2 Attagene cis-factorial Oct reporter, mRNA; actives raise or lower the signal
Procedure, shortened: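 Using HepG2 cells bearing transfected cis-reporter constructs, mRNA induction was read after 24 h by fluorescent RT-PCR and capillary electrophoresis, with DMSO defining baseline for gain- or loss-of-signal fits.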

[8] = molecular target: Bile acid receptor (Homo sapiens) (UniProt Q96RI1); assay: ATG_FXR_TRANS: Attagene TRANS-FACTORIAL HepG2 Assay for Farnesoid X Receptor (FXR) (AID 2282979; active = hit-call score of the fitted dose curve at least 0.9, where 1 is the maximum;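 note: hits raise reporter mRNA above DMSO so AC50 marks FXR activation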); conditions: HepG2 Attagene TRANS FXR-GAL4 reporter transcription
Chain of Bile acid receptor (Homo sapiens) (Q96RI1 whole entry, looked up, the tested form may be a part): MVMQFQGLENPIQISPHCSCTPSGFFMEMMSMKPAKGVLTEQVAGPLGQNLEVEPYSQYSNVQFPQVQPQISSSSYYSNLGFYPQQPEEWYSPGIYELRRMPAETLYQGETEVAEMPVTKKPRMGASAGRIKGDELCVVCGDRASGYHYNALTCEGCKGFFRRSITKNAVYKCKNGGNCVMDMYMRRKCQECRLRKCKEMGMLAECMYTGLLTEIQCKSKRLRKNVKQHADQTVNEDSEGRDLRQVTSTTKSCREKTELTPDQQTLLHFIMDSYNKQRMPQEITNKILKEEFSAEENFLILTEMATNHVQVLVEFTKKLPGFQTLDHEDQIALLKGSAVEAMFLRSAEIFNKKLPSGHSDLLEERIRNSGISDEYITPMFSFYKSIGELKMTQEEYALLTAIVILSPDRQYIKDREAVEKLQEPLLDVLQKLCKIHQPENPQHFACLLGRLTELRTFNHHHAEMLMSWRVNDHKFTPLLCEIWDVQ
Procedure, shortened: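 HepG2 cells transiently transfected with reporter constructs in which a chimeric FXR-GAL4 protein drives a GAL4-UAS reporter; 24 h compound exposure. Reporter mRNA measured by RT-PCR, FAM labelling, HpaI digestion and capillary electrophoresis; gain-of-signal versus DMSO.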

[9] = molecular target: Hepatocyte nuclear factor 4-alpha (Homo sapiens) (UniProt P41235); assay: ATG_HNF4a_TRANS: Attagene TRANS-FACTORIAL HepG2 Assay for human Hepatocyte Nuclear Factor 4 alpha (HNF4a) (AID 2282982; active = hit-call score of the fitted dose curve at least 0.9, where 1 is the maximum); conditions: HepG2 HNF4a transactivation reporter, mRNA readout
Procedure, shortened: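 In this trans-factorial format, a chimeric HNF4a-GAL4 fusion drives a GAL4-UAS reporter in transfected HepG2 liver cells. After 24 h treatment, reporter mRNA induction is measured by RT-PCR with capillary electrophoresis, relative to DMSO.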

[10] = ATG_M_06_TRANS: Attagene TRANS-FACTORIAL HepG2 Assay for M06 Transcription Factor (Internal Marker) (AID 2282983; active = hit-call score of the fitted dose curve at least 0.9, where 1 is the maximum); conditions: HepG2 Attagene TRANS M06 internal marker reporter
Procedure, shortened: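 In this multiplexed HepG2 system, compounds are incubated 24 h with cells carrying GAL4-UAS reporter units. Reporter RNA is amplified and resolved by capillary electrophoresis, and induction is scored against DMSO.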

[11] = molecular target: Transcriptional activator Myb (Homo sapiens) (UniProt P10242); assay: ATG_Myb_CIS: Attagene CIS-FACTORIAL HepG2 Assay for human Myeloblastosis (Myb) Proto-Oncogene Transcription Factor (AID 2282986); conditions: HepG2 Attagene CIS-FACTORIAL Myb reporter transcription; actives raise or lower the signal
Chain of Transcriptional activator Myb (Homo sapiens) (P10242 whole entry, looked up): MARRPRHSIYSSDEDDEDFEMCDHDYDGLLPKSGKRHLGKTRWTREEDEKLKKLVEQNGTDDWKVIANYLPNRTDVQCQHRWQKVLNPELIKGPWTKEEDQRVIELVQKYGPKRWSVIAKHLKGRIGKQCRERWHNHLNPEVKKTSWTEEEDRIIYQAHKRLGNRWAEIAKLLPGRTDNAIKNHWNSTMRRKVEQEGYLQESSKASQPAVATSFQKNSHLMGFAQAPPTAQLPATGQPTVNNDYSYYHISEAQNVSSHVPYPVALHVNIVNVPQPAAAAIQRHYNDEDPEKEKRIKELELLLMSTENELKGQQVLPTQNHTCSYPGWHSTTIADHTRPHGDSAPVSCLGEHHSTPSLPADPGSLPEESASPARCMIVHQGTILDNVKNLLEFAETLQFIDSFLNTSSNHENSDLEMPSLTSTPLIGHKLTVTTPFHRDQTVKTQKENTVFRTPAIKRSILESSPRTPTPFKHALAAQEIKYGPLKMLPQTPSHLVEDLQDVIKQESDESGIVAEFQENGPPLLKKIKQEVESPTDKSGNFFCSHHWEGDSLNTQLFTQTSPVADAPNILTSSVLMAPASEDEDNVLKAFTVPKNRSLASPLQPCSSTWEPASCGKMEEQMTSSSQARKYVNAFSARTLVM
Procedure, shortened: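 Transiently transfected HepG2 cells, treated 24 h. Reporter mRNA quantified by RT-PCR/capillary electrophoresis; bidirectional fit relative to DMSO.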

[12] = ATG_NF_kB_CIS: Attagene CIS-FACTORIAL HepG2 Assay for human Nuclear Factor Kappa B (NF-kB) (AID 2282991); conditions: HepG2 Attagene cis-factorial NF-kB reporter mRNA; actives raise or lower the signal
Procedure, shortened: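 Measures mRNA induction of an NF-kB-responsive cis-element reporter in HepG2 cells transfected with multiple reporter units, sampled 24 h post-dosing; quantified by fluorescence after RT-PCR and capillary electrophoresis, fitted for activation or inhibition against DMSO.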

[13] = molecular target: Oxysterols receptor LXR-alpha (Homo sapiens) (UniProt Q13133); assay: ATG_LXRa_TRANS: Attagene TRANS-FACTORIAL HepG2 Assay for human Liver X Receptor alpha (LXRa) (AID 2282980; active = hit-call score of the fitted dose curve at least 0.9, where 1 is the maximum); conditions: HepG2 Attagene TRANS reporter, LXRa transactivation
Chain of Oxysterols receptor LXR-alpha (Homo sapiens) (Q13133 whole entry, looked up, the tested form may be a part): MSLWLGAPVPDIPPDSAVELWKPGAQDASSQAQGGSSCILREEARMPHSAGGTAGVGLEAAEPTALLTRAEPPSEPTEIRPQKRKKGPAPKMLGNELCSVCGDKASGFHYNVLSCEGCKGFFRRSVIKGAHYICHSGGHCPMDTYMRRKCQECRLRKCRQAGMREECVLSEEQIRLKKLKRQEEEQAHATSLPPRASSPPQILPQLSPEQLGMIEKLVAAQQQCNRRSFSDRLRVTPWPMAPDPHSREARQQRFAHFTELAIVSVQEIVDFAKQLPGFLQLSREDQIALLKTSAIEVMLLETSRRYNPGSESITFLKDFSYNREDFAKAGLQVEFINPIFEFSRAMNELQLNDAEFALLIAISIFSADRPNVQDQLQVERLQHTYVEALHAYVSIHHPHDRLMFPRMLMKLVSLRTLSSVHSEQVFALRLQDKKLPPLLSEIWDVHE
Procedure, shortened: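 HepG2 cells were transiently transfected with multiplexed reporter units driven by chimeric LXRa–GAL4 fusion proteins, then dosed for 24 h. Reporter mRNA was quantified by RT-PCR, fluorescent labelling and capillary electrophoresis; gain of signal fitted against DMSO baseline.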

[14] = molecular target: Oxysterols receptor LXR-beta (Homo sapiens) (UniProt P55055); assay: ATG_LXRb_TRANS: Attagene TRANS-FACTORIAL HepG2 Assay for human Liver X Receptor beta (LXRb) (AID 2282981; active = hit-call score of the fitted dose curve at least 0.9, where 1 is the maximum); conditions: HepG2 Attagene TRANS GAL4-LXRb reporter, mRNA
Chain of Oxysterols receptor LXR-beta (Homo sapiens) (P55055 whole entry, looked up, the tested form may be a part): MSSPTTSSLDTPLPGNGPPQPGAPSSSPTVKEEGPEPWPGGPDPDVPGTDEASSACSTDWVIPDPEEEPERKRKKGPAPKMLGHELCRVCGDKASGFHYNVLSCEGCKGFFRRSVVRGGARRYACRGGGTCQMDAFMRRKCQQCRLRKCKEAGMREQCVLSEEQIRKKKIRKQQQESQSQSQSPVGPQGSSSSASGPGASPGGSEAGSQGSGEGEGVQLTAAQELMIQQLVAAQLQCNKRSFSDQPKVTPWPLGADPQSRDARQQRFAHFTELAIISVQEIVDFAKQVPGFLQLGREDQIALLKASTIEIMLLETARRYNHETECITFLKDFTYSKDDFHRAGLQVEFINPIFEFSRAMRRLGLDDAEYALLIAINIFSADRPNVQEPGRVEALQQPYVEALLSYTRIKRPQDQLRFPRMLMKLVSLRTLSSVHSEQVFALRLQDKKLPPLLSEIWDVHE
Procedure, shortened: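 Measures induction of a Gal4-driven reporter transcript in HepG2 cells expressing an exogenous LXRb-Gal4 fusion. Cells are exposed to compound for 24 h before RNA isolation and RT-PCR with capillary electrophoresis detection.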

[15] = molecular target: Cellular tumor antigen p53 (Homo sapiens) (UniProt P04637); assay: ATG_p53_CIS: Attagene CIS-FACTORIAL HepG2 Assay for human p53 Transcription Factor (AID 2282994); conditions: HepG2 p53 cis-element reporter, Attagene mRNA; actives raise or lower the signal
Chain of Cellular tumor antigen p53 (Homo sapiens) (P04637 whole entry, looked up): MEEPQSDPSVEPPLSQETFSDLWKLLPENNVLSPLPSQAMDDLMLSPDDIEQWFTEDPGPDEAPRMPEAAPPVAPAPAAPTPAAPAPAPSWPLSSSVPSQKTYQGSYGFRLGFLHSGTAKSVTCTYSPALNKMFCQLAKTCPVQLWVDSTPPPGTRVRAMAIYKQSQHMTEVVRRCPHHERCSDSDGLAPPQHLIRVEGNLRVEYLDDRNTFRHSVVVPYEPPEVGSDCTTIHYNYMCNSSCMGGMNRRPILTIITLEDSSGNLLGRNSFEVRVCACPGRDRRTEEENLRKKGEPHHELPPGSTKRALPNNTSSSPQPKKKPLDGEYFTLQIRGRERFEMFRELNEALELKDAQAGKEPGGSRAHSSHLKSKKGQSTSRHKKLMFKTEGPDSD
Procedure, shortened: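 Transiently transfected HepG2 (multiple cis reporter transcription units); exposure 24 h; reporter RNA via RT-PCR, 6-FAM extension, 2 h HpaI digest at 37 C, CE detection; DMSO baseline.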

[16] = molecular target: Nuclear receptor subfamily 4 group A member 2 (Homo sapiens) (UniProt P43354); assay: ATG_NURR1_TRANS: Attagene TRANS-FACTORIAL HepG2 Assay for human Nuclear Receptor Related Protein 1 (NURR1) (AID 2282985; active = hit-call score of the fitted dose curve at least 0.9, where 1 is the maximum); conditions: HepG2 Attagene TRANS reporter, mRNA readout
Chain of Nuclear receptor subfamily 4 group A member 2 (Homo sapiens) (P43354 whole entry, looked up, the tested form may be a part): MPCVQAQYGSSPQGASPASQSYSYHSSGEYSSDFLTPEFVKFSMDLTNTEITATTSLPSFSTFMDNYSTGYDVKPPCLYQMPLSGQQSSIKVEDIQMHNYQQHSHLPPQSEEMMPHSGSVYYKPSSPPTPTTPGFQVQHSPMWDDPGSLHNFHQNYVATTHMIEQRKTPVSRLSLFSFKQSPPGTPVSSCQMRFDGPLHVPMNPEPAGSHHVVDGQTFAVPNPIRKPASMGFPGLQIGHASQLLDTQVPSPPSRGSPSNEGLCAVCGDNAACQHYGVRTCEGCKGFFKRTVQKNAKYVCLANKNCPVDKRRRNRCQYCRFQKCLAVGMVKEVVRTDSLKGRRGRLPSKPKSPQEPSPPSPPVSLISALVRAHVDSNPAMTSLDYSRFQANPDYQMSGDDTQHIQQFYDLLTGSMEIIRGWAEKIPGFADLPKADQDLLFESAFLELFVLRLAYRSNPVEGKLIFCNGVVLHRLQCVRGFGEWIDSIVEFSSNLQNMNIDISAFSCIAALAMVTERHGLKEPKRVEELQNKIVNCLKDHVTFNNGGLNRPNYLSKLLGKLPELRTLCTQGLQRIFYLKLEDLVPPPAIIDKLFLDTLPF
Procedure, shortened: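 Chimeric NR-Gal4 fusion activity measured in HepG2 after 24 h treatment. Reporter transcripts detected by RT-PCR and capillary electrophoresis fluorescence; positive-direction curve fitting against DMSO.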

CC(=O)CCC(=O)O
outcome [1]: inactive
outcome [2]: inactive
outcome [3]: inactive
outcome [4]: inactive
outcome [5]: inactive
outcome [6]: inactive
outcome [7]: inactive

Cc1ccccc1S
outcome [8]: inactive
outcome [9]: inactive
outcome [10]: inactive
outcome [11]: inactive
outcome [3]: inactive
AC50 [4]: 74 µM (active)
AC50 [5]: 45 µM (active)
outcome [12]: inactive
AC50 [6]: 24.5 µM (active)

CC(CO)(CO)[N+](=O)[O-]
outcome [8]: inactive
outcome [13]: inactive
outcome [9]: inactive
outcome [2]: inactive
outcome [11]: inactive
outcome [3]: inactive
outcome [4]: inactive
outcome [5]: inactive
outcome [6]: inactive
outcome [7]: inactive

CC(O)COCC(C)O (centres undefined)
outcome [8]: inactive
outcome [14]: inactive
outcome [2]: inactive
outcome [3]: inactive
outcome [5]: inactive
outcome [6]: inactive
outcome [7]: inactive
outcome [15]: inactive

CCCCOCCOC(=O)c1ccccc1C(=O)OCCOCCCC
outcome [8]: inactive
outcome [14]: inactive
outcome [10]: inactive
outcome [2]: inactive
AC50 [16]: 45.3 µM (active)
outcome [11]: inactive
outcome [3]: inactive
outcome [4]: inactive
outcome [5]: inactive
AC50 [6]: 37.7 µM (active)
outcome [7]: inactive
outcome [15]: inactive

CC1=CCC(C(C)(C)O)CC1 (centres undefined)
outcome [8]: inactive
outcome [10]: inactive
outcome [16]: inactive
outcome [11]: inactive
outcome [3]: inactive
outcome [4]: inactive
outcome [5]: inactive
outcome [12]: inactive
outcome [6]: inactive
outcome [7]: inactive
outcome [15]: inactive

C=CCOCC(O)CO (centres undefined)
outcome [8]: inactive
outcome [13]: inactive
outcome [9]: inactive
outcome [10]: inactive
AC50 [11]: 152 µM (active)
outcome [3]: inactive
outcome [4]: inactive
AC50 [5]: 137 µM (active)
outcome [6]: inactive
outcome [7]: inactive
outcome [15]: inactive

CC/C=C\CCOC(C)OCC (centres undefined)
outcome [1]: inactive
outcome [9]: inactive
outcome [10]: inactive
outcome [2]: inactive
outcome [16]: inactive
outcome [3]: inactive
outcome [4]: inactive
outcome [5]: inactive
outcome [6]: inactive
outcome [7]: inactive
outcome [15]: inactive

C=C(C)C(=O)OCCC(C)OC(=O)C(=C)C (centres undefined)
outcome [1]: inactive
outcome [9]: inactive
outcome [2]: inactive
outcome [11]: inactive
outcome [4]: inactive
outcome [5]: inactive
outcome [12]: inactive
outcome [6]: inactive
outcome [7]: inactive
outcome [15]: inactive

O=Cc1ccccc1O
outcome [13]: inactive
outcome [14]: inactive
outcome [9]: inactive
outcome [2]: inactive
outcome [16]: inactive
outcome [11]: inactive
outcome [3]: inactive
outcome [5]: inactive
outcome [12]: inactive
outcome [6]: inactive
outcome [7]: inactive
outcome [15]: inactive

CC1(C)CC(=O)CC(C)(C)N1
outcome [13]: inactive
outcome [14]: inactive
outcome [10]: inactive
outcome [16]: inactive
outcome [4]: inactive
outcome [5]: inactive
outcome [12]: inactive
outcome [6]: inactive
outcome [7]: inactive
outcome [15]: inactive

CCCCCCCCCCOC(=O)c1ccccc1C(=O)OCCCCCCCC
outcome [13]: inactive
outcome [9]: inactive
outcome [3]: inactive
outcome [5]: inactive
outcome [6]: inactive
outcome [7]: inactive
outcome [15]: inactive

O=C(O)c1cccc(Cl)n1
outcome [13]: inactive
outcome [9]: inactive
outcome [2]: inactive
outcome [11]: inactive
outcome [3]: inactive
outcome [4]: inactive
outcome [5]: inactive
outcome [12]: inactive
outcome [6]: inactive
outcome [7]: inactive
outcome [15]: inactive
